Experimental data as given in PubChem BioAssay (NCI).
The panel holds about 83,000 compounds, 20% with a hit somewhere; the sample as a whole holds those more often.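 Cells were grown in 96-well plates and exposed to the test compound at a single concentration for 48 hours; results are reported as percent growth, with values below 10 considered active.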 Active and inactive are the calls of the source.

The compounds below were run on NCI-H322M lung (assay: NCI-60 one-dose screen, 48 h (100 = growth as untreated, 0 = no growth, -100 = all killed)). Conditions: 10 µM unless noted.
Procedure: Growth inhibition of the NCI-H322M human Non-Small Cell Lung tumor cell line is measured as a screen for anti-cancer activity. Cells are grown in 96 well plates and exposed to the test compound for 48 hours. Compounds are tested at a single concentration, which is 10^-5 M for most compounds. The reported endpoint is percent growth (GI% or GIPRCNT), where numbers from 0 - 100% represent growth inhibition, and numbers from -100% - 0 represent cell death. For example, a value of 40 represents 60% growth inhibition. A value of 0 means no net growth occurred over the course of the experiment. A value of -40 indicates 40% of cells at the beginning of the experiment died by the end of the experiment. A value of -100 means all cells are dead at the end of the experiment.
NCI-60 Human Tumor Cell Lines Screen was performed using the standard one-dose NCI protocol, which is described in more detail at https://dtp.cancer.gov/discovery_development/nci-60/default.htm.
Compounds with GIPRCNT values below 10 were considered active. Activity score was based on GIPRCNT using the following formula: […]
Score is 0 for GIPRCNT values of 100 or above, 50 for GIPRCNT values of 0, and 100 for GIPRCNT values of -100.

Compound	growth
O=C(Nc1ncc(Cc2ccccc2Cl)s1)c1cccs1	78% (inactive)
O=c1oc2c(cnc3ccccc32)cc1-c1cccs1	104% (inactive)
O=C(N/N=C/c1ccc(O)cc1O)c1ccc(Nc2ccnc(C(F)(F)F)c2)cc1	-3.47% (active)
CN1CCN(Cc2ccc(NC(=O)c3cncc(C#Cc4cnn5ccccc45)c3)cc2C(F)(F)F)CC1	-2.81% (active)
N#CC(C#N)N=Nc1ccc(Cl)cc1Cl	107% (inactive)
C=C1C(=O)O[C@H]2[C@H]1CC/C(COC(=O)NCCCCCCCCNC(=O)OC/C1=C/CC[C@@]3(C)O[C@H]3[C@H]3OC(=O)C(=C)[C@@H]3CC1)=C\CC[C@@]1(C)O[C@@H]21	-26.4% (active)
O=C(CCCCNC(=O)c1cc(=O)c(O)co1)Nc1ccccc1	102% (inactive)
CC1(C)O[C@H]2OC3CCC(=O)CC3(O)[C@H]2O1 (stereo not given in full)	101% (inactive)
COc1cc(-c2nc3occn3c2-c2ccnc(NCCCNS(=O)(=O)c3ccccc3)n2)ccc1F	78.3% (inactive)
COc1cccc(OC)c1Oc1c(-c2nc3ccccc3s2)c(C)nn1-c1ccccc1	65.6% (inactive)
FC(F)(F)c1[nH]ncc1-c1nc2c(N3CCCCC3)cc3[nH]ncc3c2c2c1CCCC2	-2.53% (active)
Cc1cc2nc(-c3c(-c4ccc(F)cc4)nc4sccn34)[nH]c2cc1C	99.7% (inactive)
COc1ccc2cc(-c3cnc4nonc4n3)ccc2c1	54.5% (inactive)
O=C(O)c1cccc(N/C=C/C(=O)c2cc3cc(Br)ccc3oc2=O)c1	100% (inactive)
CCOC(=O)C(=Cc1cccc(C#N)c1)C(=O)OCC	91% (inactive)
Fc1ccc2c(c1)c(-c1nc(-c3c[nH]c4ncccc34)cs1)cn2CCCN1CCOCC1	80.9% (inactive)
O=C(Nc1ccc(F)cc1)Nc1ccccc1CNc1nc(Nc2ccc(OCCN3CCCC3)cc2)ncc1Cl	89.1% (inactive)
Cc1cccc(NC(=O)CSc2nc3ccc([N+](=O)[O-])cc3[nH]2)c1	97.2% (inactive)
CN(C)c1ccc(-c2cc(-c3ccc(Nc4nc(Nc5ccc(Cl)cc5)nc(Nc5ccc(Cl)cc5)n4)cc3)nc(N)c2C#N)cc1	115% (inactive)
Nc1ccc([N+](=O)[O-])cc1N=C/C=C/c1ccccc1	87.8% (inactive)

Compound	growth
Cn1c(=O)c2c(nc(NC3=NS(=O)(=O)c4ccccc43)n2Cc2ccccc2)n(C)c1=O	101% (inactive)
CC12CCC(/C(=C/NNc3ccc([N+](=O)[O-])cc3[N+](=O)[O-])C1=O)C2(C)C (stereo not given)	83.6% (inactive)
CCNC(=O)Oc1ccc(/C(=C(/C)Cc2ccc(OC)cc2)c2ccc(OCCN3CCCCCC3)cc2)cc1	95.5% (inactive)
COc1ccc(-c2cc(-c3ccc(OC)cc3)nc(NCCCNc3ccnc4cc(Cl)ccc34)n2)cc1	98.4% (inactive)
O=C(N/N=C/c1ccc(Cl)cc1Cl)c1ccc2nc(-c3ccc(Cl)cc3)[nH]c2c1	27.7% (inactive)
COc1cccc2c(N=NC(=O)c3ccc(S(N)(=O)=O)cc3)c(O)[nH]c12	99.7% (inactive)
CC[C@H](CC[C@@H](C)[C@H]1CC[C@H]2[C@@H]3CC[C@@H]4CC(=O)/C(=C\c5ccncc5)C[C@]4(C)[C@H]3CC[C@]12C)C(C)C	98.3% (inactive)
CN1CCN(CCOc2ccc(-c3cnc4c(-c5ccc(C(F)(F)F)cc5)cnn4c3)cc2)CC1	64.3% (inactive)
Cc1ccc(/C=C/C(=O)c2ccc(NC(=O)CSc3nc4c([nH]3)c(=O)n(C)c(=O)n4C)cc2)c(C)c1	71.3% (inactive)
Clc1ccc(-c2nc(-c3c[nH]c4ncccc34)cs2)cc1	61.7% [100 µM] (inactive)
CC/C=C\C/C=C/C=C1/C(=O)C=C[C@@H]1C/C=C\CCCC(=O)OC	95.8% (inactive)
COCC[C@H]1CCC/C=C/[C@@H]2C[C@H](O)C[C@H]2[C@H](O)/C=C/C(=O)O1	29.7% (inactive)
COc1ccc(C(C)=O)cc1S(N)(=O)=O	97.1% (inactive)
Cn1cc(-c2csc(-c3cn(C(=O)OC(C)(C)C)c4ccccc34)n2)c2ccnc(Cl)c21	85.3% (inactive)
CN(Cc1cnc2nc(N)nc(N)c2n1)c1c(Cl)cc(C(=O)NC(CCC(=O)O)C(=O)O)cc1Cl (stereo not given)	31.2% (inactive)
O=C(Cn1nnc([N+](=O)[O-])n1)c1ccccc1	101% (inactive)
CCOC(=O)C1=C(c2ccccc2)N=c2s/c(=C/c3ccc(Br)cc3)c(=O)n2C1c1ccc(O)cc1 (stereo not given)	91.9% (inactive)
Cc1ccc(/C=C(\C#N)C(=O)Nc2ncc(Cc3cc(Cl)ccc3Cl)s2)o1	47.3% (inactive)
C=C1C(=O)O[C@H]2[C@H]1CC/C(CNC(=O)c1cc3ccccc3[nH]1)=C\CC[C@@]1(C)O[C@@H]21	63.8% (inactive)
COc1cc(Nc2c3ccc(Cl)cc3nc3ccc(OC)cc23)c2ncccc2c1	47.9% (inactive)
